Assay outcomes as filed in PubChem.
JMJD2A Tudor: blocks the human JMJD2A Tudor domain | AID 504339 | O75164 | Potency, µM (doses to about 114 µM), usual class: inhibitors | actives 4.4% (n = 390,000) | AlphaScreen JMJD2A-Tudor / H3K4me3 peptide binding; also: nearly all actives have a fitted effect of over 50% in size
BAZ2B block: BAZ2B (human) inhibition. actives 4.4% (n = 360,000). Potency, µM (titrated, usually from 114 µM), usual class: inhibitors. Q9UIF8. AlphaScreen BAZ2B-H3K14Ac peptide displacement; also: nearly all actives have a fitted effect of over 60% in size
Target sequence (Q9UIF8 whole entry, looked up): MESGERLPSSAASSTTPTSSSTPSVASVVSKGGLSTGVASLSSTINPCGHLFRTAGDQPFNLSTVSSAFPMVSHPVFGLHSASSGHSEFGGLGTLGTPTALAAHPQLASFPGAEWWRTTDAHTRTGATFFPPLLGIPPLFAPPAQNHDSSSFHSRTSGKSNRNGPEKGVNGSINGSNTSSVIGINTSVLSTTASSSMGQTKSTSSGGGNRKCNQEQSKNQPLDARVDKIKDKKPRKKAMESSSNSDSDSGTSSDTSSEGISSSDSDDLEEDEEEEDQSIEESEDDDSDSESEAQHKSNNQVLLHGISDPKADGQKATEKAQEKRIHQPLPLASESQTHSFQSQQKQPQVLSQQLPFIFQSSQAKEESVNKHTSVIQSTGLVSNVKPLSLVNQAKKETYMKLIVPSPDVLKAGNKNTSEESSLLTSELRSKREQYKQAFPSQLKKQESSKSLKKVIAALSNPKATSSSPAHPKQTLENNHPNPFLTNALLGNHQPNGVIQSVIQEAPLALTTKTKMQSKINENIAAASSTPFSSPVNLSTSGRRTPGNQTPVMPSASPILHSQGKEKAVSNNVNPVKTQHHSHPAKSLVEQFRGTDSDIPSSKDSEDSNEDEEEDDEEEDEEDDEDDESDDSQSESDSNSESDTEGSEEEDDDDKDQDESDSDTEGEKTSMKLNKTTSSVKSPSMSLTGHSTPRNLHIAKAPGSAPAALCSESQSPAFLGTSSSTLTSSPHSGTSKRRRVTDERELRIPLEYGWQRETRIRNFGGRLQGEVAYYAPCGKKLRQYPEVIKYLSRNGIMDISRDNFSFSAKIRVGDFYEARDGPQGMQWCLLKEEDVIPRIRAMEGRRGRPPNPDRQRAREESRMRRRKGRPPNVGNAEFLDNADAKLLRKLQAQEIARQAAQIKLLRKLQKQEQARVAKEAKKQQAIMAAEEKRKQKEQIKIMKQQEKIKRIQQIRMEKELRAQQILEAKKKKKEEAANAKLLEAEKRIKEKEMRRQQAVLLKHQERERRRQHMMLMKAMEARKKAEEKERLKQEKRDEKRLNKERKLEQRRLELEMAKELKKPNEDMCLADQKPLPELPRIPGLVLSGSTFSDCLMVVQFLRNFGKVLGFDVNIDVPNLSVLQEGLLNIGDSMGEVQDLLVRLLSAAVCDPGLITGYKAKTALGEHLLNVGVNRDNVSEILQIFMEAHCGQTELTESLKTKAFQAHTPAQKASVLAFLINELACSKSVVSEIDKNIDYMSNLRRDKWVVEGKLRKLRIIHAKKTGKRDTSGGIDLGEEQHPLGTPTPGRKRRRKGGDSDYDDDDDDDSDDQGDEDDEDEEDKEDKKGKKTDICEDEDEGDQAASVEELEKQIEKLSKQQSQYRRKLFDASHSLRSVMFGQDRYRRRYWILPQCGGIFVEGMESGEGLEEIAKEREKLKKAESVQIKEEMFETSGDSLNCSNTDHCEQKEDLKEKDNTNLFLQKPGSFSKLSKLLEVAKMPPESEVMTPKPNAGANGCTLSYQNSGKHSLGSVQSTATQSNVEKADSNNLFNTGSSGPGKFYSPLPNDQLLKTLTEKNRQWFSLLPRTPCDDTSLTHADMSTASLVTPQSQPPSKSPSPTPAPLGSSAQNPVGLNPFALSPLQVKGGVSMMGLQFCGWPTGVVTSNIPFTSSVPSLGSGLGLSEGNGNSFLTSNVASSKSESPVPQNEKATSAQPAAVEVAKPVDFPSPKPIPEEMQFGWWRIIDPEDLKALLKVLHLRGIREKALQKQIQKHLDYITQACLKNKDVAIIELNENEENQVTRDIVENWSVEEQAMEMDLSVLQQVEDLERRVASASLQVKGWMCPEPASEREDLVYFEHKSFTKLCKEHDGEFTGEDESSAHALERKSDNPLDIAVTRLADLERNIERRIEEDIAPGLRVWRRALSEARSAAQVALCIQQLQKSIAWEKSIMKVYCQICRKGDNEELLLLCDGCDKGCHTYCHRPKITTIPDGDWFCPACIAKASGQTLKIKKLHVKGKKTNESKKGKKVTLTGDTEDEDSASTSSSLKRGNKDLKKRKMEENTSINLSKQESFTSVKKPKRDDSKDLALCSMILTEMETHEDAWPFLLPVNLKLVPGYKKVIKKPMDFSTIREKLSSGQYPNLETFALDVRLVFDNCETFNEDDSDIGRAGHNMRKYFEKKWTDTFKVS
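AlphaScreen displacement: compounds (up to 110uM) incubated 30 min at room temperature with a preformed 50 nM BAZ2B/50 nM biotinylated H3K14Ac peptide complex in PBS pH 7.4 with Tween-20. Donor and acceptor beads at 10 ug/mL final added, 20 min light-protected before reading.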
HP1b chromo inh: HP1-beta chromodomain-methylated histone interaction inhibition; P83916; AlphaScreen HP1-beta / biotin-H3K9me3 peptide binding; Potency, µM (highest dose often 114 µM), actives largely listed as inhibitors; actives 0.56% (n = 390,000); AID 540317; also: nearly all actives have a fitted effect of over 70% in size
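AlphaScreen: HP1-beta (50 nM) preformed 30 min with biotin-H3(1-18)K9me3 peptide (50 nM) in PBS pH 7.4, 0.01% Tween-20. Compound added for 30 min at RT, then streptavidin donor/nickel chelate acceptor beads (10 ug/mL) for 30 min.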
L3MBTL1 block: inhibitors of human L3MBTL1. actives 0.66% (n = 230,000). AID 485360. Potency, µM (titrated, usually from 57.1 µM), most hits filed as inhibitors. AlphaScreen L3MBTL1–H3K9me1 peptide binding; also: nearly all actives have a fitted effect of over 60% in size
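L3MBTL1 50 nM + b-AHA-H3(1-15)K9me1 75 nM, 30 min RT; compound added, 30 min RT; streptavidin donor/Ni-chelate acceptor beads 10 ug/mL each final, 30 min RT dark; AlphaScreen read.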
G9a block: inhibitors of human histone lysine methyltransferase G9a; Q96KQ7; G9a H3K9 monomethylation, AlphaScreen, 2 h; Potency, µM (highest dose often 102 µM), actives largely listed as inhibitors; actives 8.8% (n = 350,000); also: nearly all actives have a fitted effect of over 75% in size
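AlphaScreen read-out: biotin-H3K9 peptide (500 nM) methylation by 20 nM enzyme with 20 uM SAM, 2 h at room temperature after 15 min compound preincubation; anti-monomethyl H3K9 antibody plus donor/acceptor beads, 10 min dark.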
Large screens that a line does not name were inactive; ! = not confirmed by another sample. The list is not random: actives were taken first. Their share in the collection is about 11%. Calls follow the shape of the dose curve; as a rule, active = well fitted inhibition curve with a large enough effect; inconclusive = small, poorly fitted or top-dose-only effect; inactive = no such curve, though single readings can be large or run the other way.

COC(=O)c1cn(C(=O)c2cc(OC)cc(OC)c2)c2ccccc12	none
CCOc1ccc(N2C(=O)CC(SCC(=O)O)C2=O)cc1 (centres undefined)	G9a block 50µM
Cc1ccc(CCNC(=O)c2cn(C)c3ccc(S(=O)(=O)N4CCCCC4)cc3c2=O)cc1	none (no result: BAZ2B block, L3MBTL1 block)
COC(=O)/C=C/C(=O)N1CCN(c2ccccc2)CC1	G9a block 50.1µM
O=C(NC(NNc1ccc([N+](=O)[O-])cc1)(C(F)(F)F)C(F)(F)F)c1ccccc1Cl	JMJD2A Tudor inconclusive, BAZ2B block inconclusive, G9a block inconclusive
CC(C)(C)c1ccc(CCC2OCC(C[N+]3(C)CCOCC3)O2)cc1 (centres undefined)	JMJD2A Tudor inconclusive, G9a block 50µM
CCOC(=O)CCc1c(C)nc(SCc2ccc(C(=O)O)cc2)c(C#N)c1C	none
CCc1ccc(NS(=O)(=O)c2ccc(-c3cc(C)no3)cc2)cc1	none (no result: L3MBTL1 block)
Cc1ccccc1C1c2[nH]c3ccccc3c2CCN1CCCn1cccn1 (centres undefined)	JMJD2A Tudor inconclusive, BAZ2B block inconclusive, L3MBTL1 block inconclusive, G9a block inconclusive
Cc1ccccc1NC(=O)c1ccc(Cl)c(NC(=O)c2ccncc2)c1	none
CCOc1ccc(-n2c(-c3ccco3)n[nH]c2=S)cc1	JMJD2A Tudor 5.6µM, BAZ2B block inconclusive, HP1b chromo inh inconclusive, G9a block 3.2µM
C=CCn1c(N)c(C(=O)NCCC2=CCCCC2)sc1=S	JMJD2A Tudor inconclusive, BAZ2B block 40µM, HP1b chromo inh inconclusive, G9a block inconclusive
CN1CCN(C(c2ccc(Br)cc2)c2cc(Cl)c3cccnc3c2O)CC1 (centres undefined)	JMJD2A Tudor 50µM, BAZ2B block 45µM, HP1b chromo inh inconclusive, G9a block 7.9µM (no result: L3MBTL1 block)
COc1ccccc1N1CCN(C(=O)c2cc(-c3ccc(F)cc3)[nH]c2C)CC1	JMJD2A Tudor 56µM, BAZ2B block inconclusive, HP1b chromo inh inconclusive, G9a block 50µM (no result: L3MBTL1 block)
CCOC(=O)c1cc(C)n(CC2CCC(C(=O)Nc3ccc(Cl)cc3)CC2)c1C (centres undefined)	G9a block inconclusive (no result: L3MBTL1 block)
CC1(C)Cc2c(C#N)c(NC3CCCCC3)nc(-c3ccco3)c2CO1	G9a block 11.2µM (no result: JMJD2A Tudor, HP1b chromo inh)
O=C(/C=C/c1ccco1)N1CCN(S(=O)(=O)c2cccc([N+](=O)[O-])c2)CC1	HP1b chromo inh inconclusive (no result: BAZ2B block, G9a block)
COc1ccccc1CNC(=O)Cc1c(C)c2c(cc(C)c3c(C)coc32)oc1=O	none (no result: L3MBTL1 block)
CNS(=O)(=O)c1cc(-c2nnc(Nc3cc(C)ccc3C)c3ccccc23)ccc1C	G9a block inconclusive (no result: L3MBTL1 block)
Cc1conc1NC(c1cccs1)c1ccc2cccnc2c1O (centres undefined)	BAZ2B block 25µM, L3MBTL1 block inconclusive (no result: JMJD2A Tudor, HP1b chromo inh)
C[C@H](NC(=O)OCc1ccccc1)c1nnc([C@H](Cc2ccccc2)NC(=O)OC(C)(C)C)o1	none (no result: L3MBTL1 block)
COc1cccc(/C=C/C(=O)c2ccc(NS(=O)(=O)c3ccc(C)cc3)cc2)c1	JMJD2A Tudor inconclusive, BAZ2B block inconclusive, G9a block 2.5µM
COC(=O)c1ccc(NC(=O)c2c(NCc3ccc(C)o3)sc3c2CCCC3)cc1	JMJD2A Tudor inconclusive, G9a block inconclusive (no result: L3MBTL1 block)
CC1=C(C#N)c2nc(N)c(C#N)c(C)c2/C1=C\c1ccc(OCC(=O)O)c(Cl)c1	JMJD2A Tudor 20µM, BAZ2B block 50µM, HP1b chromo inh inconclusive, L3MBTL1 block inconclusive, G9a block 22µM
Nc1ccccc1C(=O)NNc1ncc(C(F)(F)F)cc1Cl	BAZ2B block 50µM
COc1cc(/C=N/n2c(-c3ccccc3)n[nH]c2=S)cc(OC)c1O	JMJD2A Tudor 3.16µM, G9a block 0.708µM
O=C(NCCc1ccccn1)c1cncc(Br)c1	none (no result: L3MBTL1 block)
Cc1ccccc1NC(=S)N/N=C/c1ccc(O)cc1O	JMJD2A Tudor 56µM, BAZ2B block 8.9µM, HP1b chromo inh inconclusive, L3MBTL1 block 32µM
CCCN(CCC)S(=O)(=O)c1ccc(C(=O)N2CCn3c4c(c5cc(C)ccc53)CCCC42)cc1 (centres undefined)	G9a block inconclusive (no result: L3MBTL1 block)
O=C1S/C(=C\C=C\c2ccco2)C(=O)N1c1ccc(O)cc1	JMJD2A Tudor inconclusive, BAZ2B block 44.7µM, HP1b chromo inh inconclusive, L3MBTL1 block 15.8µM, G9a block 39.8µM
COc1ccc(C2CC3(CC(C)(C)NC(SC)=N3)Oc3cc(O)cc(C)c32)cc1 (centres undefined)	JMJD2A Tudor 79µM, G9a block inconclusive
COc1ccc(OC)c(NC(=O)Nc2cccc(OCc3cc(=O)n4cc(C)ccc4n3)c2)c1	none (no result: L3MBTL1 block)
Cc1ccc(NC(=O)CC(C)S(=O)(=O)c2ccc3c(c2)NC(=O)CO3)cc1Cl (centres undefined)	none (no result: L3MBTL1 block)
CCCCN(C)C(=O)c1nc2ccccn2c1CN1CCC[C@H]1CO	none
Cn1c(=O)c2c(nc(N3CCOCC3)n2Cc2ccc(Br)cc2)n(C)c1=O	none (no result: L3MBTL1 block)
Cc1cc2ccccc2n1CCNC(=O)c1cccs1	JMJD2A Tudor inconclusive, BAZ2B block inconclusive, HP1b chromo inh inconclusive, G9a block 35.5µM
